We go through one compound from PubChem BioAssay (NCATS).

Where “and” joins values, the source holds several entries; their conditions need not be identical. Identical values can stand only once. Records with an inconclusive call do not appear. Calls of active or inactive are those of the source. Unless noted, calls follow the shape of the dose curve; as a rule, active = well fitted curve in the direction sought with a large enough effect; inconclusive = small, poorly fitted or top-dose-only effect, or another doubt; inactive = no such curve, though single readings can be large; an effect the other way counts as inactive or inconclusive.

The nature of assay [1]: AP1 Signaling Pathway (AID 357; active = well fitted curve in either direction with a large enough effect, not every such curve was filed as active;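 also: ME-180 reporter cells stimulated with EGF at its EC50 level; % is scaled to controls: 0 for no effect and ±100 for the full control effect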). To be noted: ME-180 AP-1-bla reporter, EGF-induced, beta-lactamase ratio, 5 h; at 38 µM (top of the series). A digest of the protocol:
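AP-1-bla ME-180 cells, Opti-MEM + 0.5% dialyzed FBS, plated overnight 37 °C. Cpd titration + EC50 EGF, 5 h 37 °C. CCF4 2.5 h RT; ex 405, em 460/530 ratio → %activity, AC50.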

Assay [2] has as its target Cytochrome P450 1A2 (Homo sapiens) (UniProt P05177). Briefly: p450-cyp1a2 (AID 410; calls by dose curve; also: potency is read from the fitted curve at half-maximal effect). To be noted: recombinant CYP1A2, luciferin-ME demethylation, luminescence; series mostly up to 57 µM. A digest of the protocol:
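Luminescent demethylation readout: Luciferin-ME (100uM, equal to Km) turned over by 20nM CYP1A2 for 60 min at room temperature after NADPH regeneration addition, following 10 min compound preincubation. Normalization used 57 uM furafylline as full inhibition.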

Assay [3] is described as follows: NFAT Signaling Pathway (AID 444; active = well fitted curve in either direction with a large enough effect, not every such curve was filed as active;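 also: carbachol stimulus at about its EC50 of 1 µM final; % is scaled to controls: 0 for no effect and ±100 for the full control effect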). The conditions noted are these: Jurkat NFAT-bla M1, carbachol, beta-lactamase ratio, 5 h; at 38 µM (top of the series). A digest of the protocol: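 Read-out: CCF4 FRET ratio (460 nm/530 nm) after 1 h RT dye loading, used for %activity and AC50 from titration series. Cells: Jurkat NFAT-β-lactamase/M1 line, treated with compound plus 1 uM carbachol for 5 h, 37 °C.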

In assay [4] the target is Glucocorticoid receptor (Homo sapiens) (UniProt P04150). Briefly: GR-GFP Redistribution (AID 450;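 active = compounds whose dose series gives a full or clear partial fitted curve of increased nuclear translocation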; also: potency is read from the fitted curve at half-maximal effect). To be noted: U2OS GR-GFP nuclear translocation, laser cytometry, 2 h.
Chain of Glucocorticoid receptor (Homo sapiens) (P04150 whole entry, looked up, the tested form may be a part): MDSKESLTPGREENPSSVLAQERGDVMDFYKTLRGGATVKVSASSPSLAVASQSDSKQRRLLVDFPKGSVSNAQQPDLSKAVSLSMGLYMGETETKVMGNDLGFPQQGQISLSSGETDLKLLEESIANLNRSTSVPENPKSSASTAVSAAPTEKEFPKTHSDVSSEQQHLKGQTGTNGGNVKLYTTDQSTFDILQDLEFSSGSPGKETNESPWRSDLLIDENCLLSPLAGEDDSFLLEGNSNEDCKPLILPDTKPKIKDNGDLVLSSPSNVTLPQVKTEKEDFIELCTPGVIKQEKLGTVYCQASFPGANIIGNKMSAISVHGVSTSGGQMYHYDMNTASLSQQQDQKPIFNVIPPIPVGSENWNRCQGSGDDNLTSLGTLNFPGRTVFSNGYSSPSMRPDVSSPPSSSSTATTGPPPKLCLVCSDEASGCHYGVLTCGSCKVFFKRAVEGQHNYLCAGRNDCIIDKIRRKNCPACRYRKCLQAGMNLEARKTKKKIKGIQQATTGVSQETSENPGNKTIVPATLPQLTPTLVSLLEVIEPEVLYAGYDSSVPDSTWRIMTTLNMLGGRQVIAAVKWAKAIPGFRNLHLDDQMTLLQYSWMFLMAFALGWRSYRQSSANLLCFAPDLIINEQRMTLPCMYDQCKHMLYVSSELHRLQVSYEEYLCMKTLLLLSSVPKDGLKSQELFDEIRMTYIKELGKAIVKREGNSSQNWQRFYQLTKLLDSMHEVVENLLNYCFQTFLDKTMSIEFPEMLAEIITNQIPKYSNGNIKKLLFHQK
For assay [5] the target is unchanged. The assay is described as follows: GR-EFC Redistribution (AID 451; calls by dose curve; also: potency is read from the fitted curve at half-maximal effect). To be noted: CHO-K1 GR-EFC translocation, beta-gal luminescence, 2 h. The essentials: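 Translocation of GR-ED fusion to nuclear EA restores b-gal, read by luminescence after 1 h room-temperature detection. Engineered CHO-K1 biosensor cells, 1,000/well, exposed 2 h at 37 C to titrations up to 46 uM final.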

Assay [6] has as its target Mitogen-activated protein kinase 10 (Mus musculus) (UniProt Q61831). Briefly: JNK3 AlphaScreen Assay (AID 530; active = well fitted curve in either direction with a large enough effect, not every such curve was filed as active;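 also: kinase came from lysate of stimulated human HepG2 cells; signal reports phosphorylation of biotinylated GST-cJun 1-79 at Ser73 with 10 µM ATP; % is scaled to controls: 0 for no effect and ±100 for the full control effect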). The conditions noted are these: JNK3 lysate, c-Jun phosphorylation; series mostly up to 57.1 µM. The essentials: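 qHTS titrations with 15 min compound pre-incubation before adding ATP (10 uM final). Read-out: AlphaScreen of Ser73-phosphorylated biotin-GST-cJun using HepG2 lysate JNK3 activated by IL-1β and TNFα.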

Assay [7] concerns the target 3',5'-cyclic-AMP phosphodiesterase 4B (Homo sapiens) (UniProt Q07343). The assay is described as follows: qHTS Assay for Inhibitors of PDE-IV (AID 607; active = well fitted activation curve with a large enough effect in the main read-out, with a control signal flat, not every such curve was filed as active; also: % of control where 0% means no effect). The conditions noted are these: HEK293 ACTOne CNG channel cells, membrane potential fluorescence; series mostly up to 22.9 µM. A digest of the protocol: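 The readout is membrane depolarisation from a cAMP-sensing CNG channel, detected with a potential dye at ex 535/em 590. Cells were HEK293-derived (endogenous PDE-IV) at 1000 cells/well, titrated up to 22.9 uM final.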
(Quantitative high-throughput screening tests each substance at several concentrations.)

In assay [8] the target is Guanine nucleotide-binding protein G(i) subunit alpha-1 (Homo sapiens) (UniProt P63096). Briefly: qHTS Assay for Inhibitors of RGS12 GoLoco Motif Activity (Green Fluorophore) (AID 879).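 Also: 0% = labeled peptide with Gαi1 and full inhibition = labeled peptide alone without protein; negative values mean loss of peptide binding seen as reduced polarization.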 The conditions noted are these: Galphai1/FITC-RGS12 GoLoco peptide, fluorescence polarization; series mostly up to 57.1 µM. The essentials: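 A drop in FITC polarization marked displacement of the FITC-tagged RGS12 GoLoco peptide (10 nM) from Gαi1 (50 nM). Compounds were incubated 10 min at room temperature in Tris pH 7.5 buffer containing 150 mM NaCl, 0.1 mM GDP and 0.05% NP40; unlabeled peptide titration served as control.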
Chain of Guanine nucleotide-binding protein G(i) subunit alpha-1 (Homo sapiens) (P63096 whole entry, looked up): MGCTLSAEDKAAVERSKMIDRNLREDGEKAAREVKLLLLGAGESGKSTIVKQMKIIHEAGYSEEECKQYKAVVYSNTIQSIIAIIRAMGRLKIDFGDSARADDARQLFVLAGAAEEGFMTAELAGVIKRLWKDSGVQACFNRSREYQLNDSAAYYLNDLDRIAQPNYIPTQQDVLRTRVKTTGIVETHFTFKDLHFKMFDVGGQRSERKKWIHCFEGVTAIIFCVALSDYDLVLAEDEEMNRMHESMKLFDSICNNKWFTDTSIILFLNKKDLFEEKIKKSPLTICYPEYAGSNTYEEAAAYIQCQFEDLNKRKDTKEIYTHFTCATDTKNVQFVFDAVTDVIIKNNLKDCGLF

The target of assay [9] is Cytochrome P450 2C9 (Homo sapiens) (UniProt P11712). The assay is described as follows: qHTS Assay for Inhibitors and Substrates of Cytochrome P450 2C9 (AID 883). Also: potency is read from the fitted curve at half-maximal effect; nearly all actives have a fitted effect of over 60% in size. The conditions noted are these: recombinant CYP2C9, luciferin-H luminescence, 60 min; series mostly up to 57.1 µM. The essentials:
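Luminescent read-out of deoxyluciferin hydroxylation, normalized to 57uM sulphaphenazole (AC100). Reaction: 10nM enzyme, 100uM Luciferin-H (equal to KM), 25mM KPO4, 10 min compound preincubation, then 60 min with NADPH regeneration, both at 37C.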

A short description of assay [10]: qHTS Assay for Identification of Small Molecule Antagonists for NFkB Signaling Pathway (AID 895; active = well fitted inhibition curve with a large enough effect in the signal ratio, with a control signal flat, not every such curve was filed as active; the % refers to the signal ratio; also: % is scaled to controls: 0 for no effect and ±100 for the full control effect). To be noted: NFkB beta-lactamase reporter cells, FRET ratio 460/530, stimulated with 10 pM TNF alpha; series mostly up to 38.3 µM. The essentials: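 Beta-lactamase reporter read-out (460 and 530 nm emission ratio, 405 nm excitation, 2 hrs substrate loading RT) after 5 hr stimulation with 10 pM TNF alpha in compound-treated NFkB-bla ME-180 cells in low-serum medium.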

For assay [11], the target named is Cytochrome P450 2C19 (Homo sapiens) (UniProt P33261). Briefly: qHTS Assay for Inhibitors and Substrates of Cytochrome P450 2C19 (AID 899). Also: potency is read from the fitted curve at half-maximal effect; nearly all actives have a fitted effect of over 60% in size. To be noted: recombinant CYP2C19, luciferin-H EGE luminescence; series mostly up to 57.1 µM. A digest of the protocol:
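Luminescence readout of luciferin formed from 10uM Luciferin-H EGE (KM level) by 5 nM CYP2C19 in 50mM KPO4. 60 min NADPH-driven reaction at 37C after 10 min compound preincubation; data scaled to 57uM ketoconazole inhibition.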

The nature of assay [12]: Confirmation and Secondary Assay for Modulators of Hemoglobin Beta Chain Splicing at IVS2 654 locus (AID 910).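 Also: HeLa cells stably carrying EGFP split by mutant beta-globin IVS2-654 intron; % of control where 0% means no effect.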 The conditions noted are these: HeLa EGFP-654 splicing reporter, GFP fluorescence, 48 h; series mostly up to 46.1 µM. A digest of the protocol:
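Readout: per-well total peak green fluorescence (488 nm ex, 500–520 nm em) from objects 5–250 µm, reflecting correct splicing of an EGFP-654 reporter. Compounds were applied for 2 days at 37 °C to overnight-plated HeLa EGFP-654 cells; controls were DMSO and 500 nM IVS2-654 PNA.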

Assay [13] in a line: qHTS Assay for Identification of Small Molecule Agonists for Hypoxia Response Element Signaling Pathway (AID 914; active = well fitted activation curve with a large enough effect in the signal ratio, with a control signal flat, not every such curve was filed as active; the % refers to the signal ratio; also: % of control where 0% means no effect). To be noted: ME-180 (cervical carcinoma) HRE-bla reporter, beta-lactamase ratio, CoCl2, 17 h; stronger effect = higher value. The essentials:
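HRE-bla ME-180 cells, overnight plating in Opti-MEM with 0.5% dialyzed FBS; cpd titration + EC50 CoCl2, 17 h, 37 degrees Celsius; CCF4 2.5 h RT; 460/530 nm ratio; AC50.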

Assay [14] in a line: Confirmation and Secondary Assay for Modulators of Hemoglobin Beta Chain Splicing at IVS2 705 locus (AID 930).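 Also: HeLa cells stably expressing the EGFP-705 splicing reporter; GFP fluorescence per well restored by corrected splicing of the IVS2-705 intron in EGFP; % of control where 0% means no effect.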 To be noted: HeLa EGFP-705 splicing reporter, GFP fluorescence, 48 h; series mostly up to 46.1 µM. A digest of the protocol:
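Read-out: total peak GFP fluorescence per well (488 nm excitation, 500-520 nm emission) by laser-scanning cytometry. Cells: HeLa EGFP-705 splicing reporter, 2 days compound exposure in Optimem/2% FCS.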

Assay [15] concerns the target Pyruvate kinase (Leishmania mexicana) (UniProt Q27686). The assay is described as follows: qHTS Validation Assay for Inhibitors of Leishmania Mexicana Pyruvate Kinase (AID 945).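 Also: 0% = DMSO only neutral control wells.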 The conditions noted are these: purified L. mexicana pyruvate kinase, enzyme activity, E451W mutant enzyme; series mostly up to 57.5 µM. The essentials: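 Luminescent ATP detection (PKLight) after a 1 h room-temperature reaction of 0.2 nM LmPYK E451W mutant with 0.5 mM PEP and 0.1 mM ADP at pH 7.2. Activity is normalized to DMSO-only control wells.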

Assay [16] is described as follows: Validation of Assay for Modulators of Lamin A Splicing (AID 1459; active = well fitted curve in the direction sought with a large enough effect in the signal ratio; the % refers to the signal ratio;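 also: cells exposed to compound for two days before reading; 0% is about no effect; ratio rise marks activators and ratio drop marks inhibitors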). To be noted: Lamin A splicing dual RFP/GFP fluorescence reporter; series mostly up to 9.22 µM. The essentials:
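Splicing correction is reported by an EGFP-containing lamin A minigene in stably transfected S3 HeLa cells, while DsRed2 controls for viability and nonspecific signal. Cells are exposed to compounds for 48 hrs before the GFP over RFP ratio is taken.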

A short description of assay [17]: qHTS Assay for Lipid Storage Modulators (AID 1519; calls by dose curve). The conditions noted are these: Drosophila S3 cells, BODIPY lipid droplet/cell ratio, laser cytometry, cells loaded with oleic acid. A digest of the protocol:
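Cells seeded at 5,000 per well were treated with compounds over a concentration series and loaded with oleic acid (400 uM, as added). Lipid droplet fluorescence (488 nm excitation, 500-530 nm channel) was read by laser-scanning cytometry and normalized to 20 uM Triacsin C.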

Chain of Cytochrome P450 1A2 (Homo sapiens) (P05177 whole entry, looked up): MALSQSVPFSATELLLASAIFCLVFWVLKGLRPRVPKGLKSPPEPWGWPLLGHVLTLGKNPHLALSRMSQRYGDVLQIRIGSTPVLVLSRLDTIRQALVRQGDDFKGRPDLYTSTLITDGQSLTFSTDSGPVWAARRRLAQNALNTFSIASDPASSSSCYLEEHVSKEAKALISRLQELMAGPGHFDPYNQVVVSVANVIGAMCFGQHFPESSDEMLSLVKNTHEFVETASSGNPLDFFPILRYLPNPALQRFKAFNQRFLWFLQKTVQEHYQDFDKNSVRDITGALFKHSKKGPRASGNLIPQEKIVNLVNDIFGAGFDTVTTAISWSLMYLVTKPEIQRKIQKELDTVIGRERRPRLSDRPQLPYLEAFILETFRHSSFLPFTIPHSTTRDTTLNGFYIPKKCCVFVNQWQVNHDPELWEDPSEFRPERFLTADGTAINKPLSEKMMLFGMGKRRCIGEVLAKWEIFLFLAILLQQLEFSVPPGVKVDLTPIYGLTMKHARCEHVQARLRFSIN
Chain of Cytochrome P450 2C9 (Homo sapiens) (P11712 whole entry, looked up): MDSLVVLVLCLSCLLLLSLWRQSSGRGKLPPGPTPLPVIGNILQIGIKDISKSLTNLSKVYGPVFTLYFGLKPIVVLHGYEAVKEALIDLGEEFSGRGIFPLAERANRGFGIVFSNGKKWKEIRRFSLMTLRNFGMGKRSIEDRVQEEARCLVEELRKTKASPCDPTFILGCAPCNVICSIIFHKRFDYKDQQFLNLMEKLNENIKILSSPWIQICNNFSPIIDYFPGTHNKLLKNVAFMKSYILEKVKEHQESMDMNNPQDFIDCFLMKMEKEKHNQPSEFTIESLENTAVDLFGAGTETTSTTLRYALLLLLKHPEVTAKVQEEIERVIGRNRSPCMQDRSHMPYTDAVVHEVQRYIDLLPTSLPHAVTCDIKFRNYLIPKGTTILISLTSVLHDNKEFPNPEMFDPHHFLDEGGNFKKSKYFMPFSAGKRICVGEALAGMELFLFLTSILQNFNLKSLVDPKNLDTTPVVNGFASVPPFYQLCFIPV
Chain of Pyruvate kinase (Leishmania mexicana) (Q27686 2-499 E452W): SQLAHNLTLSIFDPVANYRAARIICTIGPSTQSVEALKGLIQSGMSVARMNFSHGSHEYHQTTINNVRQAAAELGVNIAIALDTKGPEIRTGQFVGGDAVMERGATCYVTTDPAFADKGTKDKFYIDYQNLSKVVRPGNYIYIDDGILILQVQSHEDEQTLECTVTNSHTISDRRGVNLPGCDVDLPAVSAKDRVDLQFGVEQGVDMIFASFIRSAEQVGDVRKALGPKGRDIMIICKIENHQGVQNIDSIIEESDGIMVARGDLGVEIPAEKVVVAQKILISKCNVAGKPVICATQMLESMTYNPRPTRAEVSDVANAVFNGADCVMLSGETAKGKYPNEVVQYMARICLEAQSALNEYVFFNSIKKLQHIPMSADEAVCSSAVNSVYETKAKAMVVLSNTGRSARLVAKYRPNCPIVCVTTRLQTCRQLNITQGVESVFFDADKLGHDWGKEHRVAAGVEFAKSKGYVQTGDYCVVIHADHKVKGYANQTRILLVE
Chain of 3',5'-cyclic-AMP phosphodiesterase 4B (Homo sapiens) (Q07343 whole entry, looked up): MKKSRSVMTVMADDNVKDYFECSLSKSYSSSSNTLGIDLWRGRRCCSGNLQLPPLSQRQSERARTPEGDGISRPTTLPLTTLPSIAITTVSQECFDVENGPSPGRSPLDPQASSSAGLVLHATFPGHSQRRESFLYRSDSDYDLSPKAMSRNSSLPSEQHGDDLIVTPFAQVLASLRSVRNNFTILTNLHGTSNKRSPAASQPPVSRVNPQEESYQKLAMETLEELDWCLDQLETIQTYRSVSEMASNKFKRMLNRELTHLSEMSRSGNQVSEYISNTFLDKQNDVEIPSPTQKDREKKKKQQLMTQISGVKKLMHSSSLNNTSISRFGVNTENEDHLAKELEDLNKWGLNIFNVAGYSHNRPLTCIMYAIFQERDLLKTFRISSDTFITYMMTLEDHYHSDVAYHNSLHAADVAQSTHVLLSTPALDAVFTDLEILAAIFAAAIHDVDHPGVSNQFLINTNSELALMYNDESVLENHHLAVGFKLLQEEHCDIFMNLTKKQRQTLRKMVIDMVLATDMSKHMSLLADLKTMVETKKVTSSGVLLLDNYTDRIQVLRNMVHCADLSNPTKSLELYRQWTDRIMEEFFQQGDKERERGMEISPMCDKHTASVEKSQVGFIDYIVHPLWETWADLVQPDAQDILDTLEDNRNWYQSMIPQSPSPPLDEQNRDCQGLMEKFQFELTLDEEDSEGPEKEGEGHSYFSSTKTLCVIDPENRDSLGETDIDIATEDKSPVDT
Chain of Cytochrome P450 2C19 (Homo sapiens) (P33261 whole entry, looked up): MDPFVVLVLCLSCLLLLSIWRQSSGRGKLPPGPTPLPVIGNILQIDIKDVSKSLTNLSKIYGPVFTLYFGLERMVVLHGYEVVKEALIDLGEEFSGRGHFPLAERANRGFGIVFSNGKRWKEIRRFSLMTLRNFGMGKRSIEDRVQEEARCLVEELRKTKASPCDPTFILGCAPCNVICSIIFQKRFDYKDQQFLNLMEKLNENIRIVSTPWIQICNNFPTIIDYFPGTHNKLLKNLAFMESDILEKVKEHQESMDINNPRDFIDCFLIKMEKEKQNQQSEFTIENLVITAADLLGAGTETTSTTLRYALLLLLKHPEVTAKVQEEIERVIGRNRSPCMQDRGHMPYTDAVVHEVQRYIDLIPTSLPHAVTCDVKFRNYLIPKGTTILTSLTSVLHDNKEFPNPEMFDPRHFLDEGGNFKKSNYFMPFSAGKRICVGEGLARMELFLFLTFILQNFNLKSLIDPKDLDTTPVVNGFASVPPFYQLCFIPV

With `NCCCCCCNS(=O)(=O)c1cccc2c(Cl)cccc12`, the activity change, negative = inhibition in assay [1] was 7.92% (inactive); in assay [3], -4.09% (inactive); in assay [17] (at 57.5 µM (top of the series)), 3.12% (inactive). Besides, the Potency in assay [2] was 7.94 µM (active) and 1.26 µM (active); in assay [4] it was > 46 µM (inactive); in assay [5], > 46 µM (inactive); in [9], 3.16 µM (active); in assay [11], 0.199 µM (active). Moreover, the Potency result in assay [6], in assay [7], in assay [10] and in assay [15] was “inactive” each time. The outcome in assay [8], in assay [12], in assay [14] and in assay [16] was inactive. Also, the activation in assay [13] was -27.9% (inactive). Also, the max response in [17] (measured here: cell count channel max response) stood at 13.8%.
